These results are taken from PubChem BioAssay AID488975 (Johns Hopkins Ion Channel Center, 2010).

About 2,600 (0.84%) of roughly 310,000 compounds were called active. This is one part of a sample in which actives are shown more often than they occur.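 The calls were made as follows: active = B-score over 3 SD under the library average, and starting fluorescence ratio not unusually high; inactive = the rest.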

Sequence of High affinity choline transporter 1 (Homo sapiens) (Q9GZV3 whole entry, looked up): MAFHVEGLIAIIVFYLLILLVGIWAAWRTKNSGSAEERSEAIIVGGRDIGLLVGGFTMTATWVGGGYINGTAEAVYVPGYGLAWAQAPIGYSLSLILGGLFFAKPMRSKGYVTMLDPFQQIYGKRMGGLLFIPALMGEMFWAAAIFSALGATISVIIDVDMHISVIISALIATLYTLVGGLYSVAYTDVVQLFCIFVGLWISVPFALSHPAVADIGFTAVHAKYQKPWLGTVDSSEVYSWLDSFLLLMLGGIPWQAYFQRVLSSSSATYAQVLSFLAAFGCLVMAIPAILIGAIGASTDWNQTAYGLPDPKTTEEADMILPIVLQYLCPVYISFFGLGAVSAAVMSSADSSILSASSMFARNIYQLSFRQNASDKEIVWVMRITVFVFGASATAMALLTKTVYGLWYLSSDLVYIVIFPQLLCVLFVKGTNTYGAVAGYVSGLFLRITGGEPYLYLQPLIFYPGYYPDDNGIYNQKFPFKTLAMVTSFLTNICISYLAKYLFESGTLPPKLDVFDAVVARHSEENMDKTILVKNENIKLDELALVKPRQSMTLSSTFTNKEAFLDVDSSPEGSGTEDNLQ

The assay addresses High affinity choline transporter 1 (Homo sapiens) (UniProt Q9GZV3). Briefly: inhibits the human high affinity choline transporter (AID 488975).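 As to B-score: choline stimulus applied at its EC90 after an EC20 pre-addition; B-score computed on integrated fluorescence ratio after choline addition.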 The following applies: CHT-expressing cells, membrane potential dye, choline response, at 10 µM; stronger effect = lower value.
Turning to `C/C(=N\NC(N)=S)c1cccnc1`, the B-score is -9.98 (active). As for `COc1ccccc1C(=O)NNC(=O)CCN1C(=O)/C(=C\c2ccccc2)SC1=S`, the B-score result is “inactive”.

As for `CCOC(=O)C1CCN(C(=O)c2oc3ccc(S(=O)(=O)N4CCCCCC4)cc3c2C)CC1`, the B-score entry was “inactive”. For `CCC1(c2ccccc2)NC(=O)N(CC(=O)Nc2ccccc2C(=O)NC2CCCC2)C1=O` (centres undefined), the B-score result was “inactive”. The entry for `O=C(NCC1(N2CCCCC2)CCCCC1)c1ccc(NS(=O)(=O)c2ccc(F)cc2)cc1` is “inactive”; for `Nc1cc(N2CCCCCC2)c2nonc2c1[N+](=O)[O-]` it is -7.12 (active).

Turning to `FC(F)(F)c1cccc(NC(=S)Nc2cccc(Cl)c2)c1`, the B-score was -9.9 (active). With `O=C(NNC(=O)c1ccc(Cl)cc1Cl)c1cccs1`, the B-score entry was “inactive”. To `CCN(CC)CCn1c2c(c(SCC(=O)Nc3nc4ccccc4s3)nc1=O)CCCC2` belongs “inactive”; to `Cc1onc(-c2ccccc2Cl)c1C(=O)OCc1nnc(-c2ccccc2)o1`, “inactive”.

In the case of `Cc1ccc(C(=O)CSc2ccccc2C(=O)O)cc1`, the B-score result was “inactive”. For `COc1ccccc1C(=O)NC(CCSC)C(=O)N1CCN(C/C=C/c2ccccc2)CC1` (centres undefined), the B-score entry was “inactive”.

As for `CCOC(=O)N1CCN(C(=O)c2ccccc2SCC(=O)NCC2CCCCC2)CC1`, the B-score entry is “inactive”. Regarding `CCOCCn1[nH]c2ccccc2c1=O`, the B-score entry was “inactive”.

Regarding `O=C(CC1SC(N2CCCC2)=NC1=O)Nc1ccc(C(=O)NCCc2ccc(F)cc2)cc1` (centres undefined), the B-score result is “inactive”. The entry for `COc1ccc(OCCCC(=O)Oc2ccc(OC)cc2)cc1` is “inactive”; for `CC(C)CN(C(=O)COC(=O)c1ccc2ccccc2c1)c1c(N)n(Cc2ccccc2)c(=O)[nH]c1=O` it is “inactive”; for `CCN(CC)CCC(c1ccc2c(c1)OCO2)c1c(OC)cc(OC)c2c(-c3ccccc3)cc(=O)oc12` (centres undefined) it is -6.84 (active).

As for `CCS(=O)(=O)C1=NSC2=NC(=O)/C(=C\c3cc(C)n(-c4cccc(OC)c4)c3C)C(=N)N21`, the B-score result is “inactive”. Take `CCOc1ccc(CC(=O)Nc2ccc(S(=O)(=O)Nc3cc(C)on3)cc2)cc1OCC`: the B-score result is “inactive”. With `CCOC(=O)C1(CCOC)CCN(Cc2ccc(C(=O)OC)cc2)CC1`, the B-score is -7.63 (active). For `C=CCOc1cccc(C2C(C(=O)c3ccc(C)o3)=C(O)C(=O)N2CCCn2ccnc2)c1` (centres undefined), the B-score result was “inactive”. Take `CC1CCN(c2ccc(C(=O)Nc3nnc(C4CC4)s3)cc2[N+](=O)[O-])CC1`: the B-score result is “inactive”. The entry for `COc1ccc(C(=O)NCC2CCCN2S(=O)(=O)c2cccs2)cc1OC` (centres undefined) is “inactive”. Take `NC(=O)c1ccc(CN2CCC(Cc3ccccc3)CC2)cc1`: the B-score entry is “inactive”. To `Cc1cc(C)n(-c2ccc(Cl)c(C(=O)O)n2)n1` belongs “inactive”. Turning to `COCCNc1nc(-n2nc(C)cc2C)nc2sc3c(c12)CCCC3`, the B-score is -4.98 (active). To `Cc1ccc(S(=O)(=O)N2CCN(C(=O)Cc3sc(C)nc3-c3ccc(F)cc3)CC2)c(C)c1` belongs “inactive”; to `C/C(=N/NC(=O)c1cc(Cl)ccc1O)C12CC3CC(CC(C3)C1)C2`, -7.51 (active); to `CCN1CCN(c2ccc(S(=O)(=O)N3CCCCC3)cc2NC(=O)c2cccc(NC(C)=O)c2)CC1`, “inactive”. Take `CC1CCC(NC(=O)c2ccc(N3CCCC3=O)cc2)CC1` (centres undefined): the B-score entry was “inactive”. The entry for `CC(Oc1cccc(Cl)c1)C(=O)Nc1ccc(S(=O)(=O)Nc2ncccn2)cc1` (centres undefined) is “inactive”; for `CN(C)C1=NC[C@H](Cc2ccccc2)N1CCc1ccc(F)cc1` it is “inactive”; for `O=S(=O)(O)Oc1c[nH]c2ccccc12` it is “inactive”. For `O=C(Oc1ccc(-c2nnco2)cc1)c1ccc(F)c(S(=O)(=O)N2CCOCC2)c1`, the B-score entry was “inactive”. For `Nc1c(C(=O)Nc2ccc3c(c2)OCCO3)nnn1Cc1ccccc1`, the B-score result is “inactive”. As for `COc1ccc(S(=O)(=O)NCc2cccnc2)cc1NC(=O)c1ccc(C)cc1`, the B-score result is “inactive”.

`O=C(CCNC(=O)c1ccc(Br)cc1)NCCCc1ccccc1`: the B-score result was “inactive”. Turning to `COc1ccc(/C=C2\SC(=S)N(CCC(=O)Nc3ccccn3)C2=O)cc1OC`, the B-score result was “inactive”.

As to `CC1CN(S(=O)(=O)c2ccc(C(=O)NN3CCN(C)CC3)cc2)CC(C)O1` (centres undefined), the B-score is -5.14 (active). With `COC(=O)C1=C(C)N(C)C(C)=C(C(=O)OC)C1c1cccc(Br)c1`, the B-score result was “inactive”. For the compound `COc1ccc2c(c1)[C@H]1[C@H](CO2)[C@H](c2ccccc2)[C@]2(C)C(=O)Nc3cc(F)c(F)cc3C(=O)N12`, the B-score entry was “inactive”. The entry for `Cc1cc(C)n(-c2nc(SCC(=O)N3CCCC3)c3c4c(sc3n2)CCCC4)n1` is “inactive”; for `CCOC(=O)C1CCN(c2ncnc3c2oc2ccc(Br)cc23)CC1` it is “inactive”; for `Cc1n[nH]c(=O)c2c(NC(=O)CSc3ccccc3F)oc(C)c12` it is “inactive”. Take `COC(=O)CN1C(=S)N(c2ccccc2)C(=O)C1CC(=O)Nc1ccc(Cl)cc1` (centres undefined): the B-score entry is “inactive”. Turning to `C=CCOc1ccc(/C=C/C(=O)OCC(=O)NC(C)c2ccc(F)cc2)cc1` (centres undefined), the B-score result was “inactive”. The entry for `OCCCNc1nccc(-c2cc(Nc3cccc(Cl)c3)ncn2)n1` is “inactive”; for `COc1ccc(C2=NN(C(=O)CSc3nc(=O)n4ccc(C)cc4n3)C(c3ccc(C)cc3)C2)cc1` (centres undefined) it is “inactive”. The figure for `N=c1c2c(-c3ccccc3)c(-c3ccccc3)n(Cc3ccccc3)c2ncn1CCCO` is -9.35 (active).

Consider `Cc1cc(OCC(=O)N(C)c2c(N)n(Cc3ccccc3)c(=O)[nH]c2=O)c(C(C)C)cc1Cl`, for which the B-score result is “inactive”. On to `CN(/N=C/c1ccccc1)C(=S)c1ccccc1`, for which the B-score result is “inactive”. Turning to `CCN(CC(=O)Nc1c(F)cccc1F)C(=O)C1CCC1`, the B-score entry was “inactive”. In the case of `CCC(CC)C(=O)N1CC(=O)Nc2ccc(Br)cc2C1c1ccccc1` (centres undefined), the B-score result was “inactive”.

In the case of `Cc1cccc(N(C)C(=O)CN2C(=O)COc3ccc(S(=O)(=O)N4CCCCCC4)cc32)c1`, the B-score is -6.38 (active). To `CC(Sc1nn(-c2ccc(Cl)cc2)c(=S)s1)C(=O)NCC1CCCO1` (centres undefined) belongs “inactive”; to `FC(F)(F)c1ccc2c3n(nc2c1)CCN=C3c1ccc(Cl)cc1`, “inactive”. As to `Cc1nc2ccccc2c(=O)n1-c1ccc(F)c(NC(=O)c2cccs2)c1`, the B-score entry is “inactive”. As to `O=C(OCC(=O)c1c[nH]c2ccccc12)c1cccc(O)c1`, the B-score was -7.81 (active). For `O=C(COc1ccc(Cl)cc1)N1CCN(c2cccc(C(F)(F)F)c2)CC1`, the B-score result is “inactive”. Consider `CCOC(=O)NC(=O)/C(C#N)=C\c1ccccc1`, for which the B-score result was “inactive”.

As for `CCOC(=O)N1CCN(C(=O)CN(c2ccc(C)c(C)c2)S(=O)(=O)c2ccccc2)CC1`, the B-score result was “inactive”.

As for `Cc1cccc(CSc2nnc(Cn3c(=O)sc4ccccc43)n2C)c1`, the B-score result is “inactive”. For the compound `O=C(NCCc1ccc2c(c1)OCCO2)c1cc2ccccc2o1`, the B-score is -5.1 (active). For the compound `Cc1ccnc(NC(=O)c2ccco2)n1`, the B-score result was “inactive”. In the case of `COc1ccc(C(=O)NC(=S)NNC(=O)CCc2ccccc2)cc1`, the B-score was -5.23 (active).

On to `Cc1ccc(SCC(=O)Nc2nncs2)cc1`, for which the B-score entry is “inactive”. The entry for `O=C(COC(=O)c1cc(S(=O)(=O)N2CCCCC2)ccc1Cl)NCc1ccco1` is “inactive”; for `COc1ccccc1N(C)S(=O)(=O)c1ccc(Cl)c(C(=O)Nc2ccncc2)c1` it is “inactive”. Turning to `O=C(Nc1ncccc1O)c1ccc(S(=O)(=O)N2CCCCCC2)cc1`, the B-score result is “inactive”.

On to `Cc1cc(NS(=O)(=O)c2ccc(NC(=O)c3cccc(OC(F)F)c3)cc2)nc(C)n1`, for which the B-score result was “inactive”.

Turning to `O=C(Nc1cccc2cccnc12)c1cccc(N2C(=O)CCC2=O)c1`, the B-score result is “inactive”. For `COc1ccc(C(=O)NC(Cc2ccc(OC(=O)c3ccc(OC)cc3)cc2)C(=O)O)cc1` (centres undefined), the B-score is -5.4 (active). With `Cc1cc(/C=C2/C(=N)N3C(=NC2=O)SN=C3S(C)(=O)=O)c(C)n1-c1ccccc1`, the B-score entry was “inactive”. As for `[O-][n+]1ccc(OCc2ccccc2)cc1`, the B-score result was “inactive”. For the compound `CCC(Oc1ccccc1C)C(=O)Nc1ccc(S(=O)(=O)Nc2cc(C)on2)cc1` (centres undefined), the B-score is -6.05 (active). `CCN(C(=O)CSc1ncnc2c1cnn2-c1ccccc1)C1CCS(=O)(=O)C1` (centres undefined): the B-score entry was “inactive”.

Consider `CCCCCCc1cc2cc(-c3nnc(-c4ccccc4)o3)c(=O)oc2cc1O`, for which the B-score result is “inactive”. Turning to `COCCNC(=O)c1ccc(-n2c(SCc3cccnc3)nc3ccccc3c2=O)cc1`, the B-score entry is “inactive”. As to `O=C(O/N=C(/c1ccccc1)c1ccncc1)c1ccccc1[N+](=O)[O-]`, the B-score is -5.03 (active). In the case of `CCCCC(=O)Nc1cc(C)c2c(=O)oc3ccccc3c2n1`, the B-score entry was “inactive”. Consider `COc1ccc2sc(N(CCCN(C)C)C(=O)c3ccc(S(=O)(=O)N(C)C4CCCCC4)cc3)nc2c1`, for which the B-score entry is “inactive”. The entry for `COc1ccc(S(=O)(=O)N2CCOC2CNC(=O)C(=O)NCc2ccncc2)cc1C` (centres undefined) is “inactive”; for `CCOC(=O)N1CCN(C(=O)C2CCN(S(=O)(=O)c3cc(Cl)ccc3OCC)CC2)CC1` it is “inactive”; for `CC(=O)c1ccc(NC(=O)C2CCCN2S(=O)(=O)c2cccs2)cc1` (centres undefined) it is “inactive”. Take `COCCNC(=O)c1ccc(Cn2c(SCC(=O)NCC3CCCO3)nc3ccc(Br)cc3c2=O)cc1` (centres undefined): the B-score result was “inactive”.

Regarding `COc1ccc(OCC(=O)OCCN(C)C)cc1`, the B-score is -11 (active). Take `O=C(Nc1cccc(C(F)(F)F)c1)c1ccc(N2CCNCC2)c([N+](=O)[O-])c1`: the B-score entry was “inactive”. Consider `CNC(=O)c1ccc2nc(NC(C)=O)sc2c1`, for which the B-score result was “inactive”.
